Source: PubChem (National Center for Advancing Translational Sciences (NCATS))
Apoferritin bind – qHTS Assay for Identification of Novel General Anesthetics; Ferritin light chain (Equus caballus), P02791; actives 0.074% (n = 350,000); AID 485281, 2010; Potency, µM (titrated, usually from 77.5 µM), hits mostly inhibitors; apoferritin/1-aminoanthracene competitive binding, fluorescence; also: nearly all actives have a fitted effect of over 20% in size
Target sequence (P02791 2-175 limits assumed): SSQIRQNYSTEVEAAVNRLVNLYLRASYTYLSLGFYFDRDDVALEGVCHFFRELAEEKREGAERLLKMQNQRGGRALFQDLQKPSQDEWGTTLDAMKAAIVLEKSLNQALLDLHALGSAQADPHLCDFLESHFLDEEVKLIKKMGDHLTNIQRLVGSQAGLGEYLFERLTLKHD
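Steps: apoferritin (10 uM) was premixed with half-saturated 1-AMA in PBS, compounds were pin-transferred, plates stood 10 min at room temperature, fluorescence was read at 380/535 nm, and curves were fitted with a Hill equation.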
IDH1 R132H inh – qHTS for Inhibitors of mutant isocitrate dehydrogenase 1 (IDH1): qHTS. IDH1-R132H enzyme, NADPH consumption, diaphorase/resazurin fluorescence. Potency, µM (titrated, usually from 76.6 µM), usual class: inhibitors. actives 0.093% (n = 390,000); also: nearly all actives have a fitted effect of over 65% in size
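IDH1-R132H (0.5 ug/mL dispensed) in pH 7.5 Tris buffer was preincubated 30 min with compound, then given a substrate mix of 0.016 mM NADPH and 2 mM alpha-KG for 80 min at room temperature; remaining NADPH was read by diaphorase/resazurin fluorescence.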
rTrxR1 inhibitor – qHTS Assay for Inhibitors of Mammalian Selenoprotein Thioredoxin Reductase 1 (TrxR1): qHTS; Thioredoxin reductase 1, cytoplasmic (Rattus norvegicus), O89049; Potency, µM (titrated, usually from 114 µM), actives largely listed as inhibitors; AID 588453, 2011; recombinant rTrxR1, NADPH fluorescence consumption, selenite substrate; actives 1% (n = 390,000); also: nearly all actives have a fitted effect of over 65% in size
Target sequence (O89049 whole entry, looked up): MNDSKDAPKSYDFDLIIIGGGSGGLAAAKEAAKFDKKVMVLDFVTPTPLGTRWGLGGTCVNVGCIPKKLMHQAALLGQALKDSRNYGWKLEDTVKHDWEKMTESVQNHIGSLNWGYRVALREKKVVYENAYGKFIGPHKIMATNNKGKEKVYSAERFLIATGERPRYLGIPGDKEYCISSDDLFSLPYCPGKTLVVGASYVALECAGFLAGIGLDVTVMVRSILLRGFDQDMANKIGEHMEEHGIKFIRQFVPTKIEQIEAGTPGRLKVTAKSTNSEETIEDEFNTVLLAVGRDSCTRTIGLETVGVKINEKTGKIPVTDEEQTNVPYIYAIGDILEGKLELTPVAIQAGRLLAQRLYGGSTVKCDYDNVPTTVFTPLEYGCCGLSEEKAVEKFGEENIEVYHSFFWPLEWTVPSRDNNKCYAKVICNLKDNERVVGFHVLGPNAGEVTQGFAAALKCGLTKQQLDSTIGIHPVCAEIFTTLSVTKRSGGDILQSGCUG
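Rat TrxR1 (90 nM in the dispensed reagent) was pre-reduced with 400 uM NADPH for 5 min at room temperature, then incubated with compound for 15 min. After 400 uM selenite was added, NADPH fluorescence (Ex 340/Em 450 nm) was followed for 8 min.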
Glioma ERSR ind – qHTS for Inducers of the Endoplasmic Reticulum Stress Response (ERSR) in Human Glioma: qHTS; U87-MG GRP78 promoter luciferase reporter, 16 h; Potency, µM, usual class: activators; actives 0.02% (n = 420,000); AID 602332, 2012; also: series mostly up to about 76 µM; nearly all actives have a fitted effect of over 35% in size
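Stably transfected U87-MG glioma cells carrying a GRP78-based luciferase sensor; 16 h compound incubation. Luminescence end-point read 10 min after Bright-Glo addition at room temperature.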
TrxR1 substrate – qHTS Assay for Substrates of Mammalian Selenoprotein Thioredoxin Reductase 1 (TrxR1): qHTS. purified TrxR1 substrate turnover, NADPH consumption readout. AID 588456, 2011. actives 0.01% (n = 390,000). Potency, µM (top dose mostly 114 µM); also: nearly all actives have a fitted effect of over 50% in size
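Rat TrxR1, dispensed at 90 nM, was prereduced with 400 uM NADPH (final) for 5 min at ~22 deg C, then incubated with compound 15 min before 400 uM selenite. A first-read NADPH fluorescence drop versus no-compound background flagged substrates.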
12-LOX inh – Primary qHTS assay for inhibitors of human arachidonate 12S-lipoxygenase (ALOX12): Round 2. Polyunsaturated fatty acid lipoxygenase ALOX12 (Homo sapiens), P18054. purified 12hLO, xylenol orange hydroperoxide absorbance. Potency, µM (doses to about 108 µM), hits mostly inhibitors. actives 1.1% (n = 580,000). AID 1671190, 2021
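Hydroperoxide product was detected by ferrous iron/xylenol orange as the 573 to 405 nm absorbance ratio. Arachidonic acid at 40 uM (final) was turned over for 30 min at room temperature by 150 nM human 12hLO, pH 7.0 Hepes buffer, after 15 min compound preincubation.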
Numbers stand for hits; n = inactive; u = inconclusive; x = no result shown; ! = a repeat was not active; [ ] = another dose, or the depositor's remark. Most compounds without a hit are left out; they make up all but 1.7% or so of the library. Calls follow the shape of the dose curve; as a rule, active = well fitted curve in the direction sought with a large enough effect; inconclusive = small, poorly fitted or top-dose-only effect, or another doubt; inactive = no such curve, though single readings can be large; an effect the other way counts as inactive or inconclusive.

SMILES	Apoferritin bind	IDH1 R132H inh	rTrxR1 inhibitor	Glioma ERSR ind	TrxR1 substrate	12-LOX inh
COc1ccccc1C(=O)N1CCC2(CC1)COc1ccccc1NC2=O	x	x	x	x	x	n
COc1ccccc1NC(=O)CSc1nnc(N)s1	n	n	13µM	n	n	n
O=S(=O)(c1cccc(NC(=S)Nc2ccc(Br)cc2Cl)c1)N1CCOCC1	u	n	18µM	n	n	u
O=C(/C=C/Sc1ccccc1)c1ccccc1	u	n	11.2µM	n	n	n
COc1cc(/C=C(\CC(=O)O)c2nc3ccccc3s2)cc(OC)c1O	n	n	n	n	n	35µM
COc1cc(Cl)c(S(=O)(=O)N2CCCC2)cc1Cl	n	n	n	n	n	n
CC(NC(=O)c1ccc2nccn2c1)c1ccc(F)cc1 (centres undefined)	x	x	x	x	x	n
CC1=NN(c2nc(-c3ccc(Cl)cc3)cs2)C(=O)C1	n	n	n	n	n	5.6µM
O=C(NC(=S)NNS(=O)(=O)c1ccccc1)c1ccc([N+](=O)[O-])cc1	n	n	14.1µM	n	n	u
CC(C)c1ccc(NC(=O)COc2ncnc3ccccc23)cc1	x	x	x	x	x	n
COc1ccc(NC(=O)COc2cccc3c2OC(C)(C)C3)cc1OC	x	n	n	n	n	n
COCCNC(=O)c1noc2c1CCc1cc(OC)ccc1-2	n	n	u	n	n	n
COc1ccc(O)c(CN2CCN(C/C=C/c3ccccc3)CC2)c1	n	n	n	n	n	u
Cc1ccc(-c2nnc3ccccc3c2C(=O)Nc2cccc(C(F)(F)F)c2)cc1	n	n	n	n	n	n
O=C1S/C(=C\C=C\c2ccco2)C(=O)N1c1ccccc1	u	n	50µM	n	n	28µM
CC(=O)Nc1cc(-c2ccccc2N(C)C)cn2c(-c3cccc(C(F)(F)F)c3)cnc12	x	x	x	u	x	8.91µM
CC(/C=C/c1ccc(Cl)o1)=C\C(=O)O	n	n	u	n	n	u
Cc1ccc(CN2CCCC(Cc3ncc(C)n3Cc3ccccc3)C2)o1 (centres undefined)	x	x	x	x	x	n
Cc1cccnc1NC(=S)NC(=O)c1cncc(Br)c1	n	n	31.6µM	n	n	n
O=[N+]([O-])c1c(Nc2ccccc2)cc(Cl)c2nonc12	x	x	x	x	x	n
CCC(=O)OCCNc1cc(Sc2nc3ccccc3[nH]2)c2nonc2c1[N+](=O)[O-]	u	n	0.28µM	n	n	u
COc1ccc(-c2n[nH]c(=S)n2C2CCCCC2)cc1	n	n	n	n	n	45µM
Cc1cnc(SCc2ccccn2)nc1C1CCCN(Cc2ccsc2)C1 (centres undefined)	x	x	x	n	x	n
O=CC(=O)c1ccc(Cl)cc1	x	x	n	n	n	x
CCOc1ccc(CCNC(=O)COC(=O)/C=C/c2ccco2)cc1OCC	n	n	u	n	n	n
SMILES	Apoferritin bind	IDH1 R132H inh	rTrxR1 inhibitor	Glioma ERSR ind	TrxR1 substrate	12-LOX inh
C=CCNC(=S)NNC(=O)c1ccc(C)c(Cl)c1	n	n	n	n	n	n
Cc1ccc(C(=O)N2CCC3(CC2)N(C)C(=O)CS3(=O)=O)c(C)c1	x	x	x	x	x	n
COc1ccccc1-n1cnnc1SCc1csc(-c2ccccc2)n1	n	n	u	n	n	n
COCc1cc(O)c(O)c(O)c1-c1c(COC)cc(O)c(O)c1O	n	x	14µM	n	n	x
NC(=O)C1CCN(Cc2ncc(-c3ccccc3)o2)CC1	x	x	x	x	x	n
O=C(C=Cc1ccc(O)cc1)c1ccc(O)cc1O	x	x	x	x	x	7.9µM
CCCCN(C(=O)c1cccnc1OCC)c1c(N)n(CCC)c(=O)[nH]c1=O	x	x	x	x	x	n
CC(C)CCCCCCNC(=S)Nc1ccc(S(=O)(=O)N2CCOCC2)cc1	u	n	n	n	n	50µM
CCOC(=O)CCCc1sc(N)nc1-c1[nH]c(=O)[nH]c1C	n	n	7.94µM	n	n	x
O=S(=O)(CS(=O)(=O)c1ccccc1)c1ccccc1	x	n	11µM	n	n	n
COc1cccc(C(=O)CC2(O)C(=O)N(CN3CCOCC3)c3ccccc32)c1 (centres undefined)	x	x	x	x	x	n
O=C(C[n+]1cccc(Br)c1)c1cc(Cl)ccc1Cl	x	x	11.2µM	n	n	x
COc1ccc(-n2ncc3c(NCCC4=CCCCC4)ncnc32)cc1	n	n	n	n	n	3.5µM
O=C(c1ccc(OCCN2CCCCC2)cc1)c1c(-c2ccc(O)cc2)sc2cc(O)ccc12	n	n	n	n	n	13.7µM!
C=CCn1c(-c2ccc3ncccc3c2)n[nH]c1=S	n	n	n	n	n	28.2µM
Oc1ccc2ccccc2c1SSc1c(O)ccc2ccccc12	x	x	u	n	n	1.7µM
O=C(c1cccc(F)c1)N1CCC2(CC1)NC(=O)N(c1ccccc1Cl)N2	x	x	x	x	x	1.3µM
N#CCCSc1nnc(-c2c[nH]c3ccccc23)n1C1CC1	x	x	x	x	x	n
Cc1cc(C(=O)N2CCCN(Cc3ccncc3)C(c3ccccc3)CC(=O)NCC2)nn1C (centres undefined)	x	x	x	x	x	n
CCCOc1nccnc1NC1CCN(C(=O)NCC)CC1	x	x	x	x	x	n
COc1ccc(CN2CCC(Cc3ccccc3)CC2)cc1OC	n	n	n	n	n	u
CS(=O)(=O)Nc1ccccc1-c1ccc2nccn2c1	x	x	x	n	x	n
COc1ccccc1OCc1nc(C#N)c(NCc2ccc(C)cc2)o1	n	n	n	n	n	n
Cc1ccc(S(=O)(=O)c2nc(-c3ccccc3)oc2N2CCN(c3ccccc3)CC2)cc1	n	n	n	n	n	n
CCN=C1SC(C(=O)Nc2cccc(C)c2)CC(=O)N1CC (centres undefined)	n	n	n	n	n	n
COc1cc(C(C)=O)ccc1OCC(O)Cn1nc(C)c(Br)c1C (centres undefined)	n	n	n	n	n	4.5µM
S=C(Nc1ccc(N2CCOCC2)cc1)Nc1ccc2nc(-c3ccco3)c(-c3ccco3)nc2c1	n	n	2.5µM	n	n	n
CC(C)(Cc1ccc(O)cc1)NC(=O)CC(=O)N/N=C/c1ccc(Cl)cc1	u	n	n	n	n	8.9µM
S=C1Cc2ccccc2N1	n	37µM	n[0.457 µM]	u	u	u
